# PubChem BioAssay (NCATS)
# “And” between values parts separate entries of the source, which are not always exact repeats. Equal values may be shown once. Records with an inconclusive call do not appear. Where a call stands in place of a potency, no number is given. The source made the active and inactive calls. Unless noted, calls come from the whole dose curve; as a rule, active = well fitted curve in the direction sought with a large enough effect; inconclusive = small, poorly fitted or top-dose-only effect, or another doubt; inactive = no such curve, though single readings can be large; an effect the other way counts as inactive or inconclusive. Peptide text beside a SMILES is read from it.
# Tests used:
# [1] = Cell Viability - LYMP2-002 (AID 977);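 note: compound exposure lasted 24 h at 37 °C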
# Procedure, shortened: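 Human lymphoblastoid cells (2500/well) in complete medium were preincubated 5 hr at 37 C, then exposed to compounds for 24 hr at 37 C. Intracellular ATP was read by CellTiter-Glo luminescence; AC50 came from Hill-equation concentration-response fits.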
# [2] = Cell Viability - LYMP2-006 (AID 978); note: nearly all actives have a fitted effect of over 60% in size
# Procedure, shortened: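 Cells are seeded at 2500 per well and rested 5 hr at 37 C. Compounds are added across a concentration series for 24 hr at 37 C, after which ATP is quantified by luciferase luminescence.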
# [3] = Cell Viability - LYMP2-007 (AID 979);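 note: cells exposed to compound for 24 h before reading; nearly all actives have a fitted effect of over 60% in size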
# Procedure, shortened: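 Measured via luciferase-based ATP quantitation: lymphoblastoid cells, 24 hr compound exposure at 37 C, AC50 from Hill fits.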
# [4] = Cell Viability - LYMP2-008 (AID 980); note: nearly all actives have a fitted effect of over 60% in size
# Procedure, shortened: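 Measured: ATP-dependent luminescence, proportional to viable cell number, in human lymphoblastoid cells treated 24 hr with compound in complete culture medium. Values are AC50s from Hill-equation modelling of qHTS titrations.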
# [5] = Cell Viability - LYMP2-010 (AID 981); note: nearly all actives have a fitted effect of over 55% in size
# Procedure, shortened: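 This 24 hr viability screen uses LYMP2-010 lymphoblastoid cells, quantifies ATP via luciferase luminescence, and derives AC50 from Hill fits of qHTS concentration-response data.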
# [6] = Cell Viability - LYMP2-012 (AID 982);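 note: cellular ATP by luciferase luminescence where a drop means cytotoxicity; cells exposed to compound for one day before reading; nearly all actives have a fitted effect of over 55% in size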
# [7] = Cell Viability - LYMP2-016 (AID 984); note: nearly all actives have a fitted effect of over 55% in size
# Procedure, shortened: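 Cells were seeded at 2500 per well and rested 5 hr before a 24 hr compound exposure at 37 C. Viability was then gauged as cellular ATP by luciferase luminescence, with AC50 values fitted to the Hill equation.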
# [8] = Cell Viability - LYMP2-018 (AID 985); note: nearly all actives have a fitted effect of over 50% in size
# Procedure, shortened: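 In this qHTS viability assay, cells are treated for 24 hr and cellular ATP is quantified by luciferase-based luminescence, with tetraoctylammonium bromide as positive control.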
# [9] = Cell Viability - LYMP2-020 (AID 986); note: nearly all actives have a fitted effect of over 55% in size
# Procedure, shortened: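 Cells at 2500 per well receive a 24 hr compound exposure at 37 C. Viability is measured as ATP-dependent luciferase luminescence, with AC50 modeled from qHTS concentration-response curves.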
# [10] = Cell Viability - LYMP2-022 (AID 987); note: nearly all actives have a fitted effect of over 55% in size
# Procedure, shortened: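 In this qHTS cytotoxicity screen, compound titrations were incubated 24 hr at 37 C with human lymphoblastoid cells in complete medium. Luciferase-based ATP luminescence provided the viability signal.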
# [11] = Cell Viability - LYMP2-024 (AID 988); note: nearly all actives have a fitted effect of over 60% in size
# Procedure, shortened: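 Cells at 2500 per well received compound for 24 hr after a 5 hr settling period. Viability was scored by CellTiter-Glo luminescence, with AC50 from Hill fits.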
# [12] = Cell Viability - LYMP2-026 (AID 989); note: nearly all actives have a fitted effect of over 50% in size
# Procedure, shortened: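 Acute toxicity screen in complete culture medium, with 24 hr compound exposure at 37 C. Viability read as cellular ATP via luciferase reaction, with tetraoctylammonium bromide (6.4pM to 92 uM) as positive control.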
# [13] = Cell Viability - LYMP1-002 - Assay at 24 hr (AID 993)
# Procedure, shortened: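 Viability was judged from intracellular ATP using a luciferase read-out, following a 24-hour compound incubation at 37 C of lymphoblastoid cells seeded at 2500 per well. Concentration-response data were fitted to the Hill equation for AC50.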
# [14] = Cell Viability - LYMP1-002 - Assay at 40 hr (AID 994); note: nearly all actives have a fitted effect of over 60% in size
# Procedure, shortened: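 Concentration-dependent ATP loss after 40 hr treatment at 37 C defined toxicity; AC50 values were obtained by fitting the standard Hill equation.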
# [15] = molecular target: Alpha-galactosidase A (Homo sapiens) (UniProt P06280); experiment: Counterscreen for Glucocerebrosidase Inhibitors: qHTS Assay for Human alpha-Galactosidase at pH 4.5 (AID 992)
# Sequence of Alpha-galactosidase A (Homo sapiens) (P06280 whole entry, looked up): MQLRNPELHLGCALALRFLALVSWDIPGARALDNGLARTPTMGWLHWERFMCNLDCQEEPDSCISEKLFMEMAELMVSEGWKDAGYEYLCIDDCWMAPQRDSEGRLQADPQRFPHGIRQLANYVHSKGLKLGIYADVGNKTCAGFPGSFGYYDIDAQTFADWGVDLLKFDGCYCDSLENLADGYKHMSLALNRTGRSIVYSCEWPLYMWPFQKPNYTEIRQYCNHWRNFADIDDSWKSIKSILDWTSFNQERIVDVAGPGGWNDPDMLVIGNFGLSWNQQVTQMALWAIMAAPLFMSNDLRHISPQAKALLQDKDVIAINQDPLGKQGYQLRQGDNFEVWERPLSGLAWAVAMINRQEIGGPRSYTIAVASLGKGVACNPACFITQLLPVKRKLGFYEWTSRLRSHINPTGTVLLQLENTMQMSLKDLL
# Procedure, shortened: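 Fluorogenic 4-MU alpha-D-galactoside (80 uM) hydrolysis, 2 nM enzyme, pH 4.5 citrate buffer + 0.005% Tween-20; 20 min RT; NaOH/glycine pH 10 stop; Ex365/Em440. Compounds titrated 0.7 nM–77 uM; Hill-equation AC50.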
# [16] = molecular target: alpha-glucosidase (Oryza sativa, rice) (UniProt Q653V4); experiment: Counterscreen for Glucocerebrosidase Inhibitors: qHTS Assay for Rice alpha-Glucosidase at pH 5.0 (AID 997)
# Procedure, shortened: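 Endpoint fluorogenic assay at pH 5.0: compounds (0.7 nM to 77 uM) titrated against 4 nM rice enzyme and 400 uM 4-MU-alpha-glucoside for 20 min at room temperature; NaOH/glycine stop, read ex 365/em 440 nm, Hill-fitted AC50.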
# [17] = molecular target: DNA repair nuclease/redox regulator APEX1 (Homo sapiens) (UniProt P27695); experiment: qHTS Validation Assay for Inhibitors of the Human Apurinic/apyrimidinic Endonuclease 1 (APE1) (AID 1705; note: potency is the fitted concentration of half-maximal effect;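 for activity change, negative = inhibition: TAMRA fluorescence gain over two minutes as APE1 cuts a quenched THF abasic duplex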)
# Sequence of DNA repair nuclease/redox regulator APEX1 (Homo sapiens) (P27695 whole entry, looked up): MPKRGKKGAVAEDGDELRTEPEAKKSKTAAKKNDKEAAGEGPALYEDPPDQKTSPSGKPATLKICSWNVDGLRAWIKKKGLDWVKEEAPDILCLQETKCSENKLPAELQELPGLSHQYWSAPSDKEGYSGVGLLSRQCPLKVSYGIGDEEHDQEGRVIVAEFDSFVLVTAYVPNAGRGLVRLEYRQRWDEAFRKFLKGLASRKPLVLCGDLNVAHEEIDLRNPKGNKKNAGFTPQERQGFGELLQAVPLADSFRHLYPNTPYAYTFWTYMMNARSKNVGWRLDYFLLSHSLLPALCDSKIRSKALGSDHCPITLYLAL
# Procedure, shortened: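 qHTS, 1536-well. APE1 + cpd 15 min RT → 50 nM TAMRA/BHQ-2 THF-abasic dsDNA substrate → kinetic fluorescence, 3 reads/60 s; delta(read3−read1) = reaction progress. No-enzyme buffer = negative control.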
# [18] = qHTS Assay for Lipid Storage Modulators (AID 1519; calls by dose curve); conditions: Drosophila S3 cells, BODIPY lipid droplet/cell ratio, laser cytometry, cells loaded with oleic acid
# Procedure, shortened: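 Cells seeded at 5,000 per well were treated with compounds over a concentration series and loaded with oleic acid (400 uM, as added). Lipid droplet fluorescence (488 nm excitation, 500-530 nm channel) was read by laser-scanning cytometry and normalized to 20 uM Triacsin C.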
# [19] = Counterscreen for APE1 Inhibitors: Fluorescent Dye Displacement Validation Assay (AID 1707); note: potency is the fitted concentration of half-maximal effect
# Procedure, shortened: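 Endpoint fluorescence read at 480 nm excitation / 540 nm emission; DNA-binding compounds lower signal by displacing 250 nM Thiazole Orange from 50 nM dsDNA containing a tetrahydrofuran abasic site, Tris-HCl pH7.5 buffer with NaCl and MgCl2.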
# [20] = measured here: cell count channel max response
# [21] = measured here: lipid channel max response
smiles,measurement,setting,value
c1ccc2[nH]c(-c3cscn3)nc2c1,Potency,[1],inactive
same,Potency,[2],inactive
same,Potency,[3],inactive
same,Potency,[4],inactive
same,Potency,[5],inactive
same,Potency,[6],inactive
same,Potency,[7],inactive
same,Potency,[8],inactive
same,Potency,[9],inactive
same,Potency,[10],inactive
same,Potency,[11],inactive
same,Potency,[12],inactive
same,Potency,[13],inactive
same,Potency,[14],inactive
CC(C)c1ccc2c(c1)c(SC(C)(C)C)c(CC(C)(C)C(=O)O)n2Cc1ccc(Cl)cc1,outcome,[15],inactive
same,outcome,[16],inactive
same,Potency,[17],39.8 µM (active)
CC(=O)Nc1ccc(O)cc1,Potency,[1],inactive
same,Potency,[2],inactive
same,Potency,[3],inactive
same,Potency,[4],inactive
same,Potency,[5],inactive
same,Potency,[6],inactive
same,Potency,[7],inactive
same,Potency,[8],inactive
same,Potency,[9],inactive
same,Potency,[10],inactive
same,Potency,[11],inactive
same,Potency,[12],inactive
same,Potency,[13],inactive
same,Potency,[14],inactive
same,"activity change, negative = inhibition",[18]; at 25.7 µM (top of the series),-2.03% (inactive)
same,"activity change, negative = inhibition",[18]; at 57.5 µM (top of the series),-1.72% (inactive) and 6.64% (inactive)
same,max response,[18]; [20],-12.5% and -9.7% and 2.35%
same,max response,[18]; [21],-12.8% and -10.2% and 7.7%
O=C(O)c1cccnc1Nc1cccc(C(F)(F)F)c1,outcome,[15],inactive
same,outcome,[16],inactive
same,Potency,[17],inactive
same,Potency,[19],inactive
NS(=O)(=O)c1cc(C(=O)O)c(NCc2ccco2)cc1Cl,Potency,[1],inactive
same,Potency,[2],inactive
same,Potency,[3],inactive
same,Potency,[4],inactive
same,Potency,[5],inactive
same,Potency,[6],inactive
same,Potency,[7],inactive
same,Potency,[8],inactive
same,Potency,[9],inactive
same,Potency,[10],inactive
same,Potency,[11],inactive
same,Potency,[12],inactive
same,Potency,[13],inactive
same,Potency,[14],inactive
same,"activity change, negative = inhibition",[18]; at 25.7 µM (top of the series),1.95% (inactive)
same,max response,[18]; [20],-6.97%
same,max response,[18]; [21],-4.2%
NC(=NCc1ccccc1)NC(=O)c1nc(Cl)c(N)nc1N,outcome,[15],inactive
same,outcome,[16],inactive
same,"activity change, negative = inhibition",[18]; at 25.7 µM (top of the series),0.817% (inactive)
same,"activity change, negative = inhibition",[18]; at 57.5 µM (top of the series),2.33% (inactive)
same,max response,[18]; [20],-4.7% and 21.8%
same,max response,[18]; [21],-4.9% and 26.9%
same,Potency,[17],inactive
same,Potency,[19],inactive
O=Nc1c(-c2c(O)[nH]c3cc(Br)ccc23)[nH]c2ccccc12,outcome,[15],inactive
same,outcome,[16],inactive
same,Potency,[17],inactive
same,Potency,[19],20 µM (active)
O=C(O)c1cc(=O)c2c(OCC(O)COc3cccc4oc(C(=O)O)cc(=O)c34)cccc2o1,"activity change, negative = inhibition",[18]; at 25.7 µM (top of the series),-2.11% (inactive)
same,"activity change, negative = inhibition",[18]; at 57.5 µM (top of the series),11.5% (inactive)
same,max response,[18]; [20],9.46% and 18.8%
same,max response,[18]; [21],8.64% and 34.9%
COC(=O)[C@H](Cc1ccccc1)NC(=O)[C@@H](N)CC(=O)O (H-Asp-Phe-OMe),Potency,[1],inactive
same,Potency,[2],inactive
same,Potency,[3],inactive
same,Potency,[4],inactive
same,Potency,[5],inactive
same,Potency,[6],inactive
same,Potency,[7],inactive
same,Potency,[8],inactive
same,Potency,[9],inactive
same,Potency,[10],inactive
same,Potency,[11],inactive
same,Potency,[12],inactive
same,Potency,[13],inactive
same,Potency,[14],inactive
COc1c2occc2cc2ccc(=O)oc12,Potency,[1],inactive
same,Potency,[2],inactive
same,Potency,[3],inactive
same,Potency,[4],inactive
same,Potency,[5],inactive
same,Potency,[6],inactive
same,Potency,[7],inactive
same,Potency,[8],inactive
same,Potency,[9],inactive
same,Potency,[10],inactive
same,Potency,[11],inactive
same,Potency,[12],inactive
same,Potency,[13],inactive
same,Potency,[14],inactive
same,"activity change, negative = inhibition",[18]; at 25.7 µM (top of the series),2.64% (inactive)
same,max response,[18]; [20],-4.25%
same,max response,[18]; [21],1.14%
O=C(c1ccccc1)c1ccc2n1CCC2C(=O)O (stereo not drawn),"activity change, negative = inhibition",[18]; at 57.5 µM (top of the series),6.17% (inactive)
same,max response,[18]; [20],4.19%
same,max response,[18]; [21],13.3%
same,Potency,[17],inactive
same,Potency,[19],inactive
